Measurements: PubChem BioAssay (Tox21)
Active and inactive are the calls of the source. Entries that show only a call come without a potency. The call rests on the fitted dose curve.

These molecules were tested against Acetylcholinesterase (Homo sapiens) (UniProt P22303) (assay: Acetylcholinesterase (AChE) small molecule antagonists: enzyme-based qHTS assay with human liver microsomes (AID 1347399; further: nearly all actives have a fitted effect of over 60% in size)). Conditions: Potency: qHTS inhibition; outcome: qHTS inhibition; series mostly up to 115 µM.
Acetylcholinesterase (Homo sapiens), sequence (P22303 whole entry, looked up): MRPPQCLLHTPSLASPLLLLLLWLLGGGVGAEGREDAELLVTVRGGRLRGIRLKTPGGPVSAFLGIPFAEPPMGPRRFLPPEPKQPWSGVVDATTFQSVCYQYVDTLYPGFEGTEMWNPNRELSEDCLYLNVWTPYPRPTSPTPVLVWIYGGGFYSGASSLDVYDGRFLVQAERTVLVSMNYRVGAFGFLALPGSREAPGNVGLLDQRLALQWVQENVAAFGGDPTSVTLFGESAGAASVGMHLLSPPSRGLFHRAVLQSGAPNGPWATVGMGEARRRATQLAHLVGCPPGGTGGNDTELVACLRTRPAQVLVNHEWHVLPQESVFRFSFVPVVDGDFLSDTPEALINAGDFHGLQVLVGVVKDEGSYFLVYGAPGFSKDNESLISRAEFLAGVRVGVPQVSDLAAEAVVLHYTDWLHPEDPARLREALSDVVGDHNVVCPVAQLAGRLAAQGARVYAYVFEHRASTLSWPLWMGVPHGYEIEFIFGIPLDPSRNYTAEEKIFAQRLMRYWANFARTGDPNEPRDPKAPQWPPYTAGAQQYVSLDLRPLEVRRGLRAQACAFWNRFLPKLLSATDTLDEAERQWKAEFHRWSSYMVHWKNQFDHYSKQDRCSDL
How it was run: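 Recombinant human AChE (50 mU/mL in the enzyme mix) and human liver microsomes (0.25 mg/mL final) were preincubated with compound and NADPH (0.25 mg/mL final) for 30 min at 37 C. Acetylthiocholine/DTNB was then added; thiocholine was read colorimetrically after 10 min at room temperature.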
`O=C1OCCN1/N=C/c1ccc([N+](=O)[O-])o1` was tested, and the Potency was “inactive”. `CC(C)C(C)(C)C(C)(C)C(C)(C)S` was tested, and the Potency was “inactive”. `O=C(O)C[C@H](NC(=O)OCc1ccccc1)C(=O)O` was tested, and the Potency was “inactive”. For `CC(=O)Oc1ccc2c(c1)CC[C@@H]1[C@@H]2CC[C@]2(C)[C@@H](O)CC[C@@H]12`, the Potency was “inactive”. With `OC12N=C(c3ccccc3)SC1Cc1cc(Cl)ccc12` (stereo not given) the Potency was “inactive”. In the case of `ONc1ccccc1`, the Potency is reported as “inactive”. In the case of `CCCCCC1C(=O)CCC1CC(=O)OC` (stereo not given), the Potency is reported as “inactive”. For `CC1(C)O[C@@H]2C[C@H]3[C@@H]4CCC5=CC(=O)C=C[C@]5(C)[C@@]4(F)[C@@H](O)C[C@]3(C)[C@]2(C(=O)CO)O1`, the Potency was “inactive”. In the case of `CC(COC(C)(C)C)OCCCO` (stereo not given), the Potency is reported as “inactive”. In the case of `O=C(O)c1ccc(Cl)cc1Cl`, the Potency is reported as “inactive”. `Cc1cc(C(C)(C)C)c(O)c(C)c1Cn1c(=O)n(Cc2c(C)cc(C(C)(C)C)c(O)c2C)c(=O)n(Cc2c(C)cc(C(C)(C)C)c(O)c2C)c1=O` was tested, and the Potency was “inactive”. In the case of `CC(C)CCCC(C)CCCC(C)CCCCC(C)CCCC(C)CCCC(C)C` (stereo not given), the Potency is reported as “inactive”. `Cc1c(-c2cccnc2)c2ccccc2n1CCCCC(=O)O` was tested, and the Potency was “inactive”. In the case of `CCS(=O)(=O)c1ccc(OC)c(C(=O)OC)c1`, the Potency is reported as “inactive”. `CCCCCCCCCCCC(=O)N(CC)CC` was tested, and the Potency was “inactive”. `C=Cc1ccc(O)c(OC)c1` was tested, and the Potency was “inactive”. In the case of `Nc1ncnc(Nc2ccccc2)n1`, the Potency is reported as “inactive”. With `CCC(Cl)CC(Cl)C(Cl)C(Cl)C(Cl)C(C)Cl` (stereo not given) the activity change, negative = inhibition was 0.639% [at 23.6 µM] (inactive). In the case of `CCCOCCOCCO`, the Potency is reported as “inactive”. `CC(C)(C)C(=O)NCCCC(=O)O` was tested, and the Potency was “inactive”. `CCC(C)c1nccnc1OC` (stereo not given) was tested, and the Potency was “inactive”. `NCCNCCO` was tested, and the Potency was “inactive”. In the case of `O=C1c2ccccc2Cc2ccccc21`, the Potency is reported as “inactive”. `O=C(O)CCCCC(=O)O` was tested, and the Potency was “inactive”. With `CC(C)[C@H]1CC[C@@H](C)CC1=O` the Potency was “inactive”. With `C=C(C)c1cccc(C(=C)C)c1` the Potency was “inactive”. With `CCCCCCCCCCCC(=O)OC[C@@H](O)[C@H]1OC[C@H](OCCO)[C@H]1OCCO` the Potency was “inactive”. `CCCS(=O)c1ccc2nc(NC(=O)OC)[nH]c2c1` (stereo not given) was tested, and the Potency was “inactive”. In the case of `C=Cc1ccccc1`, the Potency is reported as “inactive”. In the case of `CCCCOC(=O)c1ccccc1C(=O)OCC(CC)CCCC` (stereo not given), the Potency is reported as “inactive”. With `CN=C(NC#N)NCCSCc1nc[nH]c1C` the Potency was “inactive”. `C[C@@H](O)C(=O)O` was tested, and the Potency was “inactive”. In the case of `Cc1cc(=O)[nH]c(C(C)C)n1`, the Potency is reported as “inactive”. In the case of `COCC(=O)O`, the Potency is reported as “inactive”. For `CC(=O)[O][Al][O]C(C)=O`, the Potency was “inactive”. `CCCCCCCCC1CO1` (stereo not given) was tested, and the Potency was “inactive”. In the case of `Cc1ccccc1C(N)=O`, the Potency is reported as “inactive”. `Cc1cccc(C)c1NC(=O)CN1CCN(CCCC(c2ccc(F)cc2)c2ccc(F)cc2)CC1` was tested, and the Potency was “inactive”. With `CC(=O)Oc1cccc(O)c1` the Potency was “inactive”. In the case of `O=C(O)CCNC(=O)c1ccc(N=Nc2ccc(O)c(C(=O)O)c2)cc1`, the Potency is reported as “inactive”.
